Bioassay records from PubChem BioAssay.
SARS PLpro yeast: blocks SARS-CoV papain-like protease in a yeast assay; AID 485353; hit rate 0.19% among 330,000; S. cerevisiae expressing SARS-CoV PLpro, growth rescue; Potency, µM (highest dose often 32.9 µM), actives largely listed as activators; calls by dose curve; also: nearly all actives have a fitted effect of over 55% in size
RE007 growth inh: less growth of the S. pombe RE007 Vpr strain | Potency, µM (series often up to 92.2 µM), hits mostly inhibitors | S. pombe RE007 Vpr strain, BacTiter-Glo ATP luminescence, 24 h | hit rate 0.21% among 360,000; active = well fitted falling curve with a large enough effect; inconclusive = small, poorly fitted or top-dose-only effect; inactive = no such curve, though single readings can be large or run the other way; also: nearly all actives have a fitted effect of over 50% in size
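Fission yeast strain RE007, carrying one chromosomally integrated HIV-1 vpr copy, was seeded at OD 0.01 in PMG+AL medium with 23 nL pinned compound. After 24 h at 30 °C and 99% humidity, viability was read by BacTiter-Glo luminescence.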
Sm TGR inh: blocks Schistosoma mansoni thioredoxin glutathione reductase; Q962Y6; purified TGR, DTNB reduction, TNB absorbance 405 nm; Potency, µM (series often up to 114 µM), actives largely listed as inhibitors; hit rate 3% among 360,000; also: nearly all actives have a fitted effect of over 60% in size
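TGR 20 nM + NADPH 100 uM (dispensed conc.), cpd preinc 15 min RT; start with NADPH (500 uM addition) then DTNB (15 mM addition). Kinetic TNB absorbance, 405 nm filter. Four-parameter Hill fit across titration.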
AmpC no deterg: AmpC beta-lactamase inhibition without detergent; Potency, µM (doses to about 57.1 µM), usual class: inhibitors; AmpC nitrocefin hydrolysis, absorbance 480 nm, 0.0001% Triton; hit rate 0.52% among 330,000; also: nearly all actives have a fitted effect of over 20% in size
Target sequence (P00811 whole entry, looked up): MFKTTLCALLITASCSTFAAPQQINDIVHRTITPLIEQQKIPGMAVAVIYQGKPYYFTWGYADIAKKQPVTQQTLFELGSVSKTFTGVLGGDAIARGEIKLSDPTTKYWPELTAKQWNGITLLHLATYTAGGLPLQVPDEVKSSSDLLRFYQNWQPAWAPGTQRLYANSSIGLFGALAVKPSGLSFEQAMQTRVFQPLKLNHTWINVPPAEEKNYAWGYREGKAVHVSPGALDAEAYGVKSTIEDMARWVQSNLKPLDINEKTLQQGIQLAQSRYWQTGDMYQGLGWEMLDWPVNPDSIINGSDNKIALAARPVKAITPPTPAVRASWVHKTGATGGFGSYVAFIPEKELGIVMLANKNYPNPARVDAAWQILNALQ
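20 mM phosphate pH 7.0 + 0.01% (detergent screen) or 0.0001% Triton X-100; 5.3 nM AmpC reagent; cpd preinc 15 min RT; nitrocefin (800 uM stock) to start; A480 q20 s × 4 min; Activity was normalised to no-enzyme and no-compound control wells.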
Tb PYK inh: T. brucei pyruvate kinase inhibition | TbPYK enzyme, Kinase-Glo Plus ATP luminescence, 45 min | hit rate 0.12% among 410,000 | Potency, µM (highest dose often 76.8 µM), actives largely listed as inhibitors; also: nearly all actives have a fitted effect of over 50% in size
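TbPYK + substrate in 50 mM TEA pH 7.2, 100 mM KCl, 10 mM MgCl2, 0.05% BSA, 0.01% Tween-20; cpd pinned; ADP 130 uM final; 45 min RT; Kinase-Glo Plus 10 min; luminescence endpoint.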
AmpC inh detg: inhibitors of E. coli AmpC beta-lactamase with detergent. P00811. AmpC hydrolysis of nitrocefin, absorbance 480 nm, 0.01% Triton. Potency, µM (highest dose often 114 µM), actives largely listed as inhibitors. hit rate 0.041% among 370,000. AID 485294; also: nearly all actives have a fitted effect of over 25% in size
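AmpC (5.3 nM in the dispensed reagent) in 20 mM phosphate pH 7.0 with 0.01% (detergent screen) or 0.0001% Triton X-100 was preincubated with compounds for 15 min at room temperature. Nitrocefin was then added from an 800 uM solution, and hydrolysis was followed at 480 nm.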
Hits are given with their value; – = inactive; ? = inconclusive; · = not tested or not shown; [ ] = another dose, or the depositor's remark. Most compounds without a hit are left out; they make up all but 3.3% or so of the library. Unless noted, calls follow the shape of the dose curve; as a rule, active = well fitted curve in the direction sought with a large enough effect; inconclusive = small, poorly fitted or top-dose-only effect, or another doubt; inactive = no such curve, though single readings can be large; an effect the other way counts as inactive or inconclusive.

SMILES	SARS PLpro yeast	RE007 growth inh	Sm TGR inh	AmpC no deterg	Tb PYK inh	AmpC inh detg
O=C(NCc1ccc(Cl)c(Cl)c1)c1ccco1	–	?	–	–	–	–
Cc1ccc(S(=O)(=O)N2CCC(C(=O)N[C@@H](Cc3ccccc3)C(=O)O)CC2)cc1	–	–	79µM	–	–	–
COc1ccccc1CN1CC(C(=O)N(C)Cc2ccc(C)o2)CCC1=O (stereo not drawn)	–	–	20µM	–	–	–
S=C(NCc1ccccc1)Nc1ccc2cn[nH]c2c1	–	–	40µM	–	–	–
O=C(Nc1nccs1)c1cc2sccc2n1Cc1ccc(F)cc1	–	–	–	22µM	–	–
O=c1cc(CO)oc(C(Nc2ccccn2)c2ccc(C(F)(F)F)cc2)c1O (stereo not drawn)	–	–	39.8µM	–	–	–
COCC(=O)Nc1nc2n(n1)C(c1ccc(Cl)cc1)CC(c1ccc(OC)cc1)N2 (stereo not drawn)	–	–	25µM	–	–	?
COc1ccc(N=C2SC(CC(=O)Nc3ccc(F)cc3)C(=O)N2Cc2ccco2)cc1 (stereo not drawn)	–	–	?	–	–	?
Cn1c(/C(C#N)=C/c2ccc(C(F)(F)F)cc2)nc2ccccc21	·	·	–	·	–	–
CC(=O)C1=C(C)N(Cc2ccccc2)C(=O)N[C@H]1c1ccco1	–	–	18µM	–	–	–
CCc1ccc(NC(=O)Cn2c(=O)n(CCCCC(=O)NCCc3ccccc3)c(=O)c3ccccc32)cc1	·	·	–	·	–	–
CCOc1ccccc1NC(=O)C1CCN(S(=O)(=O)c2cccc3nonc23)CC1	·	·	–	·	–	–
O=C(Nc1ccc2c(c1)OCCO2)NC1(C(F)(F)F)Oc2ccccc2O1	–	–	40µM	–	–	?
COCC(=O)Nc1nc2n(n1)C(c1ccccc1Cl)CC(c1ccc(OC)cc1)N2 (stereo not drawn)	–	–	40µM	–	–	–
Cc1ccc(CS(=O)(=O)c2ncc(Cl)c(C(=O)Nc3nc4ccc(C)cc4s3)n2)cc1	·	·	?	·	–	–
CC1(c2nnc(-c3ccccc3)o2)CC(c2cccc(Cl)c2)=NO1 (stereo not drawn)	–	–	–	–	–	–
COC(=O)C1=C(C)N(Cc2ccco2)C(=O)N[C@H]1c1ccccc1	–	·	20µM	–	·	–
CN(C)C(=O)c1ccc(N=Nc2c(O)c3ccccc3[nH]c2=O)cc1	·	18µM	·	·	–	·
CCOc1cc(CN2CCN(Cc3ccc(C)o3)C(CCO)C2)ccc1OC (stereo not drawn)	–	–	·	–	–	–
COc1cc(C(=O)NC2CCN(CC(=O)NC3CCCCC3C)CC2)cc(OC)c1OC (stereo not drawn)	–	–	–	–	–	–
CC1CCCCC1NC(=O)COC(=O)/C=C/c1ccco1 (stereo not drawn)	–	–	39.8µM	–	–	–
Cn1cncc1C#Cc1ccc2cc(CCCO)oc(=O)c2c1	–	–	–	–	–	–
CC(=O)OCC(=O)[C@@]1(O)[C@H](C)C[C@H]2C3C[C@H](F)C4=CC(=O)C=CC4(C)C3[C@@H](O)CC21C (stereo partly drawn)	·	·	·	·	–	·
O=C(CCSc1nc(-c2ccco2)cc(C(F)(F)F)n1)Nc1cccc(O)c1	·	·	–	·	–	–
CC1CC(C)CN(S(=O)(=O)c2ccc(C(=O)Nc3nnc(-c4cccs4)o3)cc2)C1 (stereo not drawn)	–	–	–	–	–	–
SMILES	SARS PLpro yeast	RE007 growth inh	Sm TGR inh	AmpC no deterg	Tb PYK inh	AmpC inh detg
Cc1ccccc1Cn1nc(C)c(NC(=O)c2noc3c2CCc2ccccc2-3)c1C	–	–	–	3.98µM	–	?
Cc1cc(C)cc(NS(=O)(=O)c2ccc3[nH]cc(C(=O)NCc4ccco4)c(=O)c3c2)c1	–	–	40µM	16µM	–	–
CC(OC(=O)/C=C/c1ccco1)C(=O)NC1CCCCC1 (stereo not drawn)	·	–	·	·	–	·
O=c1ccc2c(o1)/C(=C/C=C(Cl)Cl)CCC2	–	–	22.4µM	–	–	–
Oc1ccc(Cl)cc1C1=NNC(c2cccs2)C1 (stereo not drawn)	–	–	18µM	–	–	–
O=C(O)C1C2C=CC(O2)C1C(=O)Nc1cccc(C(F)(F)F)c1 (stereo not drawn)	–	–	100µM	–	–	?
N#Cc1c(N)n(-c2ccccc2N)c2nc3ccccc3nc12	–	–	45µM	–	–	–
CN(Cc1ccccc1)Cc1c(O)ccc2ccccc12	–	–	0.89µM	–	–	–
CCN(c1ccccc1)S(=O)(=O)c1ccc(NC(=O)c2cc(=O)c3ccc(C)c(C)c3o2)cc1	·	·	–	·	–	–
Cc1oc(=O)c(NC(=O)c2ccccc2)cc1C(=O)c1ccccc1	–	20µM	22µM	–	–	–
COc1ccc(N=C2SC(CC(=O)Nc3ccccc3OC)C(=O)N2Cc2ccco2)cc1 (stereo not drawn)	–	–	50µM	–	–	–
CCc1ccc(NC(=O)c2cc3sc(Cl)cc3n2C)cc1	·	·	–	·	–	56µM
CCOc1ccccc1NC(=O)C(C)N(c1ccccc1)S(C)(=O)=O (stereo not drawn)	·	·	–	·	–	–
CCOC(=O)C(C(C)=O)c1c(Br)c(O)c(O)c2c(C(=O)c3ccc(C)cc3)coc12 (stereo not drawn)	–	–	4.5µM	–	–	–
CC(=O)c1ccc(N2CCN(C(=O)CCCCn3c(=O)[nH]c4ccccc4c3=O)CC2)cc1	·	·	–	·	–	–
CC(C)OCCCn1c(-c2ccco2)nc2nc3ccccc3nc21	–	–	50µM	–	–	–
COc1ccc(-c2cc(-c3ccc(F)cc3)nc3c2COc2ccc(F)cc2-3)cc1	·	·	–	·	–	–
COc1ccc2c(Sc3ccccc3)c(C(=O)NCCN(C)C)[nH]c2c1	·	·	40µM	·	–	–
Cc1ccc(C)c(NC(=O)CSc2nc(N)c(NC(=O)c3cccs3)c(=O)[nH]2)c1	–	–	–	14.1µM	–	–
CCOc1ccc(NC(=O)CC2C(=O)N(c3ccccc3)C(=O)N2C2CCCC2)cc1 (stereo not drawn)	·	·	50µM	·	–	–
CCCSCCCNC(=O)CN1C(=O)COc2ccc(S(=O)(=O)N3CCC(C)CC3)cc21	·	·	5.6µM	·	–	–
N#Cc1c(N)n(-c2cccc(C(=O)O)c2)c2nc3ccccc3nc12	–	–	–	–	–	–
CN(Cc1ccco1)C(=O)Cn1cc(S(=O)(=O)N2CCCC2)c(S(=O)(=O)N2CCCC2)c1	–	–	35µM	–	–	–
O=C(C=C1SCCS1)/C=C/c1ccco1	–	–	7.08µM	–	–	–
CCN1CCCC(CO)(Cc2ccccc2)C1 (stereo not drawn)	–	–	?	–	–	–
CC(C)NC(=O)/C(=C/c1ccco1)c1ccccc1	–	–	?	–	–	–
